Source: PubChem
Sampled rows, rich in hits. Any-hit rate of the full collection: about 19%.
DT40 TDP1 no CPT: qHTS for Inhibitors of human tyrosyl-DNA phosphodiesterase 1 (TDP1): qHTS in cells in absence of CPT; DT40 Tdp1-/- hTDP1 cells, no CPT, ATP luminescence, 48 h; Potency, µM (series often up to 46.2 µM), for inactives: top-dose activity change, negative = growth inhibition, hits mostly inhibitors; 420,000 tested, 15% active; AID 686978, 2013; note: potency is the fitted concentration of half-maximal effect; nearly all actives have a fitted effect of over 55% in size
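Chicken DT40 Tdp1-/- cells stably complemented with human TDP1 were seeded at 400 cells/well with DMSO in place of 20 nM camptothecin. After compound pinning, cells grew at least 48 hr at 37 °C; viability read by CellTiter-Glo luminescence.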
IL1B secr inh: inhibitors of inflammasome signaling (IL-1 beta secretion); THP-1 LPS/ATP IL-1B secretion, AlphaLISA, 16 h; hits give low values; activity change, % at 57.5 µM; 360,000 tested, 4.7% active; AID 743279; in the data active = activity change below about -50%; inconclusive = mostly about -30% to -49%
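THP-1 cells pretreated 1 hr with compounds (up to 57.5 uM final), then stimulated with LPS (250 ng/mL final) plus ATP (1.25 mM final); secreted IL-1B measured by AlphaLISA after 16 hr, decreased signal indicating inhibition.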
DT40 TDP1 CPT: DT40-hTDP1 cell growth loss with CPT. chicken DT40 Tdp1-/-;hTDP1 cells + 20 nM CPT, ATP luminescence, 48 h. Potency, µM (doses to about 46.2 µM), for the others: top-dose activity change, negative = growth inhibition, most hits filed as inhibitors. 420,000 tested, 12% active; note: potency is the fitted concentration of half-maximal effect; nearly all actives have a fitted effect of over 55% in size
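Chicken DT40 Tdp1-/- cells complemented with human TDP1, 400 cells/well, exposed to compounds plus 20 nM camptothecin for at least 48 h at 37 C; viability read as ATP content by CellTiter-Glo luminescence.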
HT1080NT lethal: kills 2HG-producing HT-1080-NT fibrosarcoma cells; HT-1080-NT fibrosarcoma viability, CellTiter-Glo ATP luminescence, 48 h; Potency, µM (series often up to 46.1 µM), for the others: top-dose activity, negative = less viability, hits mostly cytotoxic; 360,000 tested, 1.6% active; AID 686970;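 note: NT is the 2HG producing partner of a matched IDH1 knockdown line; potency is the fitted concentration of half-maximal effect; 0% = DMSO-treated cells and -100% = media-only wells without cells; nearly all actives have a fitted effect of over 55% in size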
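Read-out is CellTiter-Glo luminescence after 10 minutes at room temperature, following 48 hours' compound treatment of HT-1080-NT cells (750 cells/well, RPMI, 5% FBS, 37 degrees C).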
HT1080 IDH1KD tx: HT-1080 IDH1 knockdown cell toxicity (counter line). HT-1080 IDH1 knockdown viability, ATP luminescence, 48 h. Potency, µM (titrated, usually from 46.1 µM), without a hit: top-dose activity, negative = toxicity, most hits filed as cytotoxic. 360,000 tested, 2% active;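 note: potency is the fitted concentration of half-maximal effect; 0% = DMSO wells and -100% = cell-free medium wells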
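Viability of IDH1-knockdown HT-1080 fibrosarcoma cells was assessed by CellTiter-Glo after 48 h at 37 °C with titrated compound; concentration-effect curves were classified by fit quality and response size.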
Numbers without * were called inactive; ! = not active in a repeat; [ ] = dose if it differs, or a comment. Unless noted, calls come from the whole dose curve; as a rule, active = well fitted curve in the direction sought with a large enough effect; inconclusive = small, poorly fitted or top-dose-only effect, or another doubt; inactive = no such curve, though single readings can be large; an effect the other way counts as inactive or inconclusive. Unless noted, % is set by controls: 0 for no effect and ±100 for the full control effect.

Cc1nc2ccc(NC(=O)N3CCCCC3)cc2nc1C was read as DT40 TDP1 no CPT -19%, IL1B secr inh -6, DT40 TDP1 CPT -2%, HT1080NT lethal 6% and HT1080 IDH1KD tx 11%.
CCC1CCc2sc(C(=O)NCC(c3ccccc3OC)N3CCCC3)cc2C1 (configuration not stated) was read as DT40 TDP1 no CPT 21µM*, IL1B secr inh -22, DT40 TDP1 CPT 16µM*, HT1080NT lethal inconclusive and HT1080 IDH1KD tx inconclusive.
`COc1cc2nc(N(C)CCCNC(=O)C3CCCO3)nc(N)c2cc1OC` (configuration not stated) gave DT40 TDP1 no CPT -14% and DT40 TDP1 CPT 5%.
For Cn1c(=O)c2c(-c3ccccc3)n(-c3ccccc3Br)cc2n(C)c1=O the results were DT40 TDP1 no CPT 5.2µM*, IL1B secr inh -1, DT40 TDP1 CPT 4.6µM*, HT1080NT lethal -29% and HT1080 IDH1KD tx -23%.
`Cc1ccc(-c2cc(C(F)F)n3ncc(C(=O)N4CCN5CCCC5C4)c3n2)cc1` (configuration not stated) gave DT40 TDP1 no CPT inconclusive, IL1B secr inh inconclusive, DT40 TDP1 CPT 15µM*, HT1080NT lethal -9% and HT1080 IDH1KD tx -7%.
`COC(=O)c1c(OCC2CCCN(C)C2)cc(=O)n2c1CCN(Cc1ccc(OC)c(O)c1)CC2` (configuration not stated) gave DT40 TDP1 no CPT -21% and DT40 TDP1 CPT 20%.
Screening CCCCCn1c(CCNC(=O)CCC)nc2ccccc21 returned DT40 TDP1 no CPT 16µM*, IL1B secr inh 33, DT40 TDP1 CPT inconclusive, HT1080NT lethal 19% and HT1080 IDH1KD tx 7%.
For COc1ccc([C@H]2C[C@H](O)[C@@H](n3cc(C4CC4)nn3)CN2C(=O)C2CCCCC2)cc1 the results were DT40 TDP1 no CPT -1%, IL1B secr inh 7, DT40 TDP1 CPT 3%, HT1080NT lethal 9% and HT1080 IDH1KD tx 3%.
CCOC(=O)C1(CCOc2ccccc2)CCN(Cc2ccc(OC)cc2)CC1 was read as DT40 TDP1 no CPT 21µM*, IL1B secr inh inconclusive, DT40 TDP1 CPT 15µM*, HT1080NT lethal inconclusive and HT1080 IDH1KD tx inconclusive.
For Cc1ccccc1OC(C)C(=O)Nc1ccc2c(c1)OCCO2 (configuration not stated) the results were DT40 TDP1 no CPT 4%, IL1B secr inh -7, DT40 TDP1 CPT -13%, HT1080NT lethal 5% and HT1080 IDH1KD tx 1%.
O=C(OCc1ccccc1)c1cc(S(=O)(=O)N2CCCCC2)ccc1N1CCOCC1 was read as DT40 TDP1 no CPT inconclusive, IL1B secr inh -7, DT40 TDP1 CPT inconclusive, HT1080NT lethal 1% and HT1080 IDH1KD tx -10%.
Screening CC(C)NC(=O)C1(C)CCN1C(=O)c1ccc(F)c(Cl)c1 (configuration not stated) returned DT40 TDP1 no CPT -15%, IL1B secr inh 13, DT40 TDP1 CPT -12%, HT1080NT lethal 11% and HT1080 IDH1KD tx 6%.
`COc1ccc(NC(=O)COC(=O)c2cc(OC)c(OC)cc2NC(=O)c2ccco2)cc1OC` gave DT40 TDP1 no CPT 21µM*, IL1B secr inh -8, DT40 TDP1 CPT inconclusive, HT1080NT lethal inconclusive and HT1080 IDH1KD tx inconclusive.
For C=CCN(C)NC(=S)Nc1ccccc1 the results were DT40 TDP1 no CPT -13%, IL1B secr inh -4, DT40 TDP1 CPT 9%, HT1080NT lethal 22% and HT1080 IDH1KD tx 19%.
CCOC(=O)N1CCc2c(sc3c2c(=O)n(-c2ccccc2C(F)(F)F)c(=O)n3Cc2ccccc2C)C1 was read as DT40 TDP1 no CPT inconclusive and DT40 TDP1 CPT 18µM*.
For C=CCn1c(SCc2ccc(C(=O)Nc3nccs3)cc2)nnc1-c1ccc(C)c(Cl)c1 the results were DT40 TDP1 no CPT 23µM*, IL1B secr inh -52*, DT40 TDP1 CPT inconclusive, HT1080NT lethal -21% and HT1080 IDH1KD tx inconclusive.
